In the supplement of paper PMC5641865, “A screen for kinase inhibitors identifies antimicrobial imidazopyridine aminofurazans as specific inhibitors of the Listeria monocytogenes PASTA kinase PrkA” (The Journal of Biological Chemistry, 2017):
± gives the standard deviation of the averaged measurements.

System: Listeria monocytogenes 10403S
Assay: growth inhibition relative to ceftriaxone-alone control; higher = stronger potentiation of ceftriaxone growth inhibition
Conditions: 10 µM; ceftriaxone 1 ug/ml; 12 h
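Also: End-point A600 read in BHI broth at 37 °C with 2% DMSO, inhibition computed as (1 − OD with compound plus ceftriaxone ÷ OD with ceftriaxone only) × 100.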

Compound	growth inhibition [%]
Nc1nccc(-c2c(-c3ccc(F)cc3)ncn2C2CCNCC2)n1	2.49 ± 6.8
Nc1nccc(-c2c(-c3ccc(F)cc3)ncn2C2CCC(O)CC2)n1 (stereo not drawn)	-2.07 ± 1.6
O=C(c1ccc(/C=C/c2n[nH]c3ccccc23)cc1)N1CCNCC1	7.15 ± 1.2
COc1ccc(CNC(=O)c2ccc(-c3cc(-c4nnc(C)o4)ccc3C)cc2)cc1	9.02 ± 3.7
CC[C@@H]1C(=O)N(C)c2cnc(Nc3ccc(C(=O)NC4CCN(C)CC4)cc3OC)nc2N1C1CCCC1	41.8 ± 45
O=C1NC(=O)/C(=C\c2ccc3nccnc3c2)S1	13.5 ± 10
COc1cc2ncnc(Nc3ccc(C)c(O)c3)c2cc1OC	-12.9 ± 9.4
CC(C)n1nc(-c2cc3cc(O)ccc3[nH]2)c2c(N)ncnc21	16.2 ± 10
Fc1ccc(-c2c(-c3ccncc3)nc3n2CCS3)cc1	-6.65 ± 12
Cn1cc(-c2ccc3nnc(C(F)(F)c4ccc5ncccc5c4)n3n2)cn1	17.1 ± 33
COc1cc2c(cc1Nc1nc(Nc3ccsc3C(N)=O)c3cc[nH]c3n1)N(C(=O)CN(C)C)CCC2	-0.422 ± 3.1
COc1cc(C)c(N(C)C(=O)CN(C)C)cc1Nc1nc(Nc2cccc(F)c2C(N)=O)c2cc[nH]c2n1	-0.447 ± 1
COc1ccccc1-c1cc(/C=C2\C(=O)Nc3ncc(Br)cc32)cc(Br)c1O	-8.54 ± 8.1
COc1ccc(-c2nn3ncccc3c2-c2ccnc(Nc3ccc4c(c3)OCCO4)n2)cc1	-7.96 ± 4.1
COc1cc2c(Oc3ccc4[nH]c(C)cc4c3F)ncnc2cc1OCCCN1CCCC1 [Cediranib (AZD2171)]	46 ± 7.5
NC(=O)Nc1cc(-c2cccc(F)c2)sc1C(=O)N[C@H]1CCCNC1	16.7 ± 12
ON=C1CCc2cc(-c3nc(C4CCNCC4)[nH]c3-c3ccncc3)ccc21	7.4 ± 4.8
[O-][S+]1CCN(Cc2ccc(-c3ccc4ncnc(Nc5ccc(OCc6ccccc6)c(F)c5)c4c3)o2)CC1	2.23 ± 7.9
O=C(Nc1ccc(OC(F)(F)F)cc1)c1sccc1NCc1ccnc2ccccc12	35.9 ± 3.9
COc1cc2ncn(-c3cc(OCc4ccccc4C(F)(F)F)c(C(=O)N(C)C)s3)c2cc1OC	-5.41 ± 4.1
COc1cccc(/C=N/Nc2ncnc3c2cnn3-c2cccc(OC)c2)c1	-3.29 ± 11
CN(C)c1cc2c(Nc3ccc4c(cnn4Cc4ccccc4)c3)ncnc2cn1	-7.88 ± 0.099
CCn1c(-c2nonc2N)nc2c(N3CCCC3)nccc21	18.7 ± 38
